± gives the standard deviation. Where only a bound is given, the exact number is not on record here.

In the assay the test system is MILI (PIWIL2) piRISC loaded with piRNA #1 (26 nt). As to the kind of experiment: pre-steady-state target cleavage rate (min^-1); guide: piRNA #1 5'p-UGAGGUAGUAGGUUGUAUAGUAUCCA; MIWI and MILI are mouse PIWI proteins and EfPiwi is from a freshwater sponge; tags in brackets are library labels; higher = faster piRNA-guided slicing of the target. Conditions: auxiliary factor: 500 nM mouse GTSF1. Summed up:
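The pre-steady-state cleavage rate came from a burst-and-steady-state fit to pooled data from three Cleave-'n-Seq trials, in which uncleaved targets were sequenced and normalised to depth and to weakly complementary targets. Each reaction held 0.1 nM transcribed, DNA-blocked target RNA library and 1 nM active affinity-purified piRISC carrying one synthetic guide, with or without 500 nM GTSF1 partner protein, in HEPES–potassium acetate buffer at 33 °C for 0–8 or 0–960 min. k3 was capped at 0.0001 min^-1.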
For GGAGACCUUACUAUACUUGCUACUACCUCA, the “pre-steady-state target cleavage rate” value was 0.0548 ± 0.0062.
As for GGAGACCUAUGUAUACAACCUACGUACCUCA, the “pre-steady-state target cleavage rate” value was determined as 0.0295 ± 0.0083.
On to GGAGACCUAUCAAUACAACCUACUACCACA, for which the “pre-steady-state target cleavage rate” value came to 0.0775 ± 0.019.
For the sequence GGAGACCUAUGAUAACCAACCUACUACCUCA, the “pre-steady-state target cleavage rate” value is 0.00371 ± 0.0025.
The value for GGAGACCUAUCUAUACAAGCUACUUCCUCA was 0.164 ± 0.015.
As to GGAGACCUAUGUAUACAACCUACUAUCCUCA, the “pre-steady-state target cleavage rate” value was found to be 0.0887 ± 0.011.
The value for GGAGACCUAACUAUACAACCUACAACCUGA was 0.00865 ± 0.0074; that for GGAGACCUAUGAAUACAAGCUACUACCUGA was 0.017 ± 0.0038; that for GGAGACCUUACUAUACAACCUAAUACCUCA was 0.102 ± 0.014.
The value for GGAGACCUAUCUAUACUACCUACUUCCUCA was 0.0634 ± 0.01.
With GGAGACCUAUGAUAUCUACCUACUACCUGA the figure was less than 0.0001.
As to GGAGACCUAACUAUACAACCUACUAGCUCA, the “pre-steady-state target cleavage rate” value amounted to 0.0915 ± 0.027.
Consider GGAGACGAUACUUUACAACCAACUACCUCA, for which the “pre-steady-state target cleavage rate” value amounted to 0.00466 ± 0.0023.
Consider GGAGACCUAACUAUACAAGCUACAACCUCA, for which the “pre-steady-state target cleavage rate” value amounted to 0.182 ± 0.026.
As for GGAGACCUAUGAUAACAAGCCUACUACCUCA, the “pre-steady-state target cleavage rate” value was less than 0.0001.
Take GGAGACCUAUCUAUACAACCUACUAGCACA: the “pre-steady-state target cleavage rate” value turned out to be 0.0357 ± 0.012.
The value for GGAGACCUUACUAUUCAACCUACUACCUGA was 0.0942 ± 0.014; that for GGAGACCUAUGAUAUGAACGAACUACCUCA was less than 0.0001; that for GGAGACCUAUGAUAUCAUGGUACUACCUCA was less than 0.0001.
On to “GGAGACCUAUGAUAUGUUGCUACUACCUCU [g2:g11:cont:t1U]”, for which the “pre-steady-state target cleavage rate” value was less than 0.0001.
Take GGAGACCUAUGAAUACAACCUACUAUCUCA: the “pre-steady-state target cleavage rate” value is 0.00527 ± 0.0017.
In the case of GGAGACCUUACUUUACAACCAACUACCUCA, the “pre-steady-state target cleavage rate” value was found to be 0.00491 ± 0.0033.
The value for GGAGACCUAUGAUUACAAGCUACUACCACA was 0.0854 ± 0.022.
With GGAGACCUAUCUAUACAAGCUUCUACCUCA the figure was 0.0321 ± 0.0061.

(Values after the supplement of paper PMC10338343.)
